Measurements reported in PubChem BioAssay (Tox21).
Inconclusive results are not listed. The source made the active and inactive calls. Unless noted, calls come from the whole dose curve.

Experiments:
[1] = qHTS assay to identify small molecule agonists of the androgen receptor (AR) signaling pathway in the presence of an antagonist - cell viability counter screen (AID 1259379; active = well fitted curve in the direction sought with a large enough effect in the repeat runs; an effect the other way counts as inactive or inconclusive; note: nearly all actives have a fitted effect of over 25% in size; note: potency is the fitted concentration of half-maximal effect)
How it was run: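 Seed MDA-kb2 at 3,000 cells/well; incubate 5 hr, 37C, 0% CO2. Add nilutamide to 3.0uM final, then pin compounds at 15 concentrations. Incubate 16 hr. Add CellTiter-Fluor at 15 hr, read fluorescence after 1 hr.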

[2] = qHTS assay to identify small molecule agonists of the estrogen receptor beta (ER-beta) signaling pathway - cell viability counter screen (AID 1259380; active = well fitted curve in the direction sought with a large enough effect in the repeat runs; an effect the other way counts as inactive or inconclusive; note: nearly all actives have a fitted effect of over 30% in size; note: potency is the fitted concentration of half-maximal effect)
How it was run: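 CellTiter-Glo read, 30 min RT, same wells as bla assay; cells ER-beta-UAS-bla HEK293T; 16 hr compound, 37C; medium 2% charcoal-stripped FBS.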

[3] = biological target: Androgen receptor (Homo sapiens) (UniProt P10275); test: qHTS assay to identify small molecule agonists of the androgen receptor (AR) signaling pathway in the presence of an antagonist (AID 1259381); note: nearly all actives have a fitted effect of over 15% in size
Chain of Androgen receptor (Homo sapiens) (P10275 whole entry, looked up): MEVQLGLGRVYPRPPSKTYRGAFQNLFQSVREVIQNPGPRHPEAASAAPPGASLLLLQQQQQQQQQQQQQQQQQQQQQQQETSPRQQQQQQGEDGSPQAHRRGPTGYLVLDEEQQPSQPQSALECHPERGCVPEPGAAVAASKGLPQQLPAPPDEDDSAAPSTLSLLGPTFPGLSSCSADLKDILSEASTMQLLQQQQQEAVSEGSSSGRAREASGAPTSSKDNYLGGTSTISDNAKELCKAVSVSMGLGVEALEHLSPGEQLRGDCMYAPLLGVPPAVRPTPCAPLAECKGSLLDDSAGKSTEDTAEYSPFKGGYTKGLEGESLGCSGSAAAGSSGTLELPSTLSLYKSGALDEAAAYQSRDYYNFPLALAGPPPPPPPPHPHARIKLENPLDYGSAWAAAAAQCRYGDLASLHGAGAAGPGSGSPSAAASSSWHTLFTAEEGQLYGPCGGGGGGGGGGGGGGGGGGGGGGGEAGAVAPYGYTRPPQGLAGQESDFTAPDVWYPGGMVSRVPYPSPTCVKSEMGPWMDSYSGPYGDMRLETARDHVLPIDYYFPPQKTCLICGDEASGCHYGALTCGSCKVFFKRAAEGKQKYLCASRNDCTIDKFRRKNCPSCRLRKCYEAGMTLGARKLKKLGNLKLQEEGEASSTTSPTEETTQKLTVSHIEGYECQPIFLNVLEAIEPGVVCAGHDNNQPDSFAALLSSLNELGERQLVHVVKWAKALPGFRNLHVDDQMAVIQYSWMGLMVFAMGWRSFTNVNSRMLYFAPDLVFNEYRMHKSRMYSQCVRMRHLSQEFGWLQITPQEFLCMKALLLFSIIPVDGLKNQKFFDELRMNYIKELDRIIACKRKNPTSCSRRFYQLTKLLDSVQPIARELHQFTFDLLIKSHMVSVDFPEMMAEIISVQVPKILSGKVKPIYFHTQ
How it was run: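 Test compounds at 15 concentrations were incubated for 16hr with MDA-kb2 reporter cells in presence of 3.0uM nilutamide (final). Signal: ONE-Glo luciferase luminescence.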

[4] = qHTS assay to identify small molecule antagonists of the estrogen receptor beta (ER-beta) signaling pathway - cell viability counter screen (AID 1259382; active = well fitted curve in the direction sought with a large enough effect in the repeat runs; an effect the other way counts as inactive or inconclusive; note: nearly all actives have a fitted effect of over 55% in size; note: potency is the fitted concentration of half-maximal effect)
How it was run: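 In this multiplexed counter screen, cells were seeded at 2,000 per well in medium with 2% charcoal-stripped FBS and incubated 6 hr before compound and 1nM final E2 were added. Sixteen hours later, ATP-based luminescence reported viability.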

[5] = qHTS assay to identify small molecule agonists or antagonists of the thyroid stimulating hormone receptor (TSHR) signaling pathway - wild type cell line counter screen (AID 1259384)
How it was run: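 Wild-type HEK293 cells were plated 18 h at 37 C/5% CO2, pin-dosed with compound plus Ro20-1724 medium, held 30 min at room temperature, then given cAMP-d2 and anti-cAMP-cryptate; fluorescence was read after 1 h. Fifteen concentrations, triplicate.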

[6] = biological target: Thyrotropin receptor (Homo sapiens) (UniProt P16473); test: qHTS assay to identify small molecule antagonists of the thyroid stimulating hormone receptor (TSHR) signaling pathway (AID 1259385); note: nearly all actives have a fitted effect of over 20% in size
Chain of Thyrotropin receptor (Homo sapiens) (P16473 whole entry, looked up): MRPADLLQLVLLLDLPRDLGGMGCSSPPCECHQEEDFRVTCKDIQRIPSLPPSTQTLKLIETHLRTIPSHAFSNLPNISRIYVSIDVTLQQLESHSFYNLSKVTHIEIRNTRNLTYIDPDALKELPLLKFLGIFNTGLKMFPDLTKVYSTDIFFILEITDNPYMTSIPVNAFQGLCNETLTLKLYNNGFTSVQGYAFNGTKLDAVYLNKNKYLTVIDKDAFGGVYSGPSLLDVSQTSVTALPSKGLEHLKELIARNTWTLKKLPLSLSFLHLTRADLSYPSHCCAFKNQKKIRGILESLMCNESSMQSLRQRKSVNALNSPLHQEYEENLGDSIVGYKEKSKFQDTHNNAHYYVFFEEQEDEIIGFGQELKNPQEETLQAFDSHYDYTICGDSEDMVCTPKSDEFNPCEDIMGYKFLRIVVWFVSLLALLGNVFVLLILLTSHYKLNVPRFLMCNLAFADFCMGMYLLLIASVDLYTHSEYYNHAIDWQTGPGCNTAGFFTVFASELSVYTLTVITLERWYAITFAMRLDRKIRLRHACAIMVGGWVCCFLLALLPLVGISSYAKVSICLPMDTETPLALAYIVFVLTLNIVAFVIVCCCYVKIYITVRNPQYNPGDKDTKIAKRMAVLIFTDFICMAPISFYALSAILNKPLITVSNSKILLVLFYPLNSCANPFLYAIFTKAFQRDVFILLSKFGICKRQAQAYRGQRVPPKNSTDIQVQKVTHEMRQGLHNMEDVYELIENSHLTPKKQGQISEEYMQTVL
How it was run: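 TSHR-HEK293 cells were plated and held 18 h at 37C/5% CO2, then given compound plus Ro20-1724 and stimulated with TSH at 1.5 ng/mL final. After 30 min at room temperature, cAMP was detected with cAMP-d2/anti-cAMP-cryptate (1 h) by fluorescence.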

[7] = biological target: Estrogen receptor (Homo sapiens) (UniProt P03372); test: qHTS assay to identify small molecule agonists of the estrogen receptor alpha (ER-alpha) signaling pathway in the presence of an antagonist (AID 1259383); note: top concentration of the series differs between compounds; nearly all actives have a fitted effect of over 15% in size
Chain of Estrogen receptor (Homo sapiens) (P03372 whole entry, looked up): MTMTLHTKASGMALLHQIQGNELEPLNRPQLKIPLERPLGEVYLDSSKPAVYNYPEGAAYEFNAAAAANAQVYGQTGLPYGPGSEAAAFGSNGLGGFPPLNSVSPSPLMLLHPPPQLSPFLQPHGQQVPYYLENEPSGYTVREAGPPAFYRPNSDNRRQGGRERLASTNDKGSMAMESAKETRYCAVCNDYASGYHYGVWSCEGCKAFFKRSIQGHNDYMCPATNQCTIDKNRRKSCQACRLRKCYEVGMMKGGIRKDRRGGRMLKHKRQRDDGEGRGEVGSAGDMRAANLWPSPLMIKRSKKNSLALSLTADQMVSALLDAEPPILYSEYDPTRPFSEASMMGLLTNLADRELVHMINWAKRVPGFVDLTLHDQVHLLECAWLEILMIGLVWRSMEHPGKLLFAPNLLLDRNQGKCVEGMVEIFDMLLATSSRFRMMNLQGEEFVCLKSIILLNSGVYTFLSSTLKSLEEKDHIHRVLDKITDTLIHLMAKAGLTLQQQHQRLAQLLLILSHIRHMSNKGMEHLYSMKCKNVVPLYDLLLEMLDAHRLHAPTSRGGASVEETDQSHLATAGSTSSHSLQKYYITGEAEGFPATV
How it was run: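 Stably transfected VM7Luc4E2 reporter cells, kept 5 days in charcoal-stripped serum, received ICI-182,780 at 10.0nM final before compound addition. Following 22hr incubation at 37C and 5% CO2, luciferase signal was read by luminescence.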

[8] = qHTS assay to identify small molecule agonists of the estrogen receptor alpha (ER-alpha) signaling pathway in the presence of an antagonist - cell viability counter screen (AID 1259386; active = well fitted curve in the direction sought with a large enough effect in the repeat runs; an effect the other way counts as inactive or inconclusive;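 note: series mostly up to about 92 µM; cells exposed to compounds for 22 h at 37 °C before the viability read; nearly all actives have a fitted effect of over 30% in size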)
How it was run: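 Viability counter screen using VM7Luc4E2 (full-length ER-alpha, four ERE-luciferase). The cells were treated with compounds alongside ICI-182,780 10.0nM for 22hr, and live-cell protease fluorescence was quantified with CellTiter-Fluor.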

[9] = biological target: Progesterone receptor (Homo sapiens) (UniProt P06401); test: qHTS assay to identify small molecule agonists of the progesterone receptor (PR) signaling pathway (AID 1346784); note: nearly all actives have a fitted effect of over 30% in size
Chain of Progesterone receptor (Homo sapiens) (P06401 whole entry, looked up): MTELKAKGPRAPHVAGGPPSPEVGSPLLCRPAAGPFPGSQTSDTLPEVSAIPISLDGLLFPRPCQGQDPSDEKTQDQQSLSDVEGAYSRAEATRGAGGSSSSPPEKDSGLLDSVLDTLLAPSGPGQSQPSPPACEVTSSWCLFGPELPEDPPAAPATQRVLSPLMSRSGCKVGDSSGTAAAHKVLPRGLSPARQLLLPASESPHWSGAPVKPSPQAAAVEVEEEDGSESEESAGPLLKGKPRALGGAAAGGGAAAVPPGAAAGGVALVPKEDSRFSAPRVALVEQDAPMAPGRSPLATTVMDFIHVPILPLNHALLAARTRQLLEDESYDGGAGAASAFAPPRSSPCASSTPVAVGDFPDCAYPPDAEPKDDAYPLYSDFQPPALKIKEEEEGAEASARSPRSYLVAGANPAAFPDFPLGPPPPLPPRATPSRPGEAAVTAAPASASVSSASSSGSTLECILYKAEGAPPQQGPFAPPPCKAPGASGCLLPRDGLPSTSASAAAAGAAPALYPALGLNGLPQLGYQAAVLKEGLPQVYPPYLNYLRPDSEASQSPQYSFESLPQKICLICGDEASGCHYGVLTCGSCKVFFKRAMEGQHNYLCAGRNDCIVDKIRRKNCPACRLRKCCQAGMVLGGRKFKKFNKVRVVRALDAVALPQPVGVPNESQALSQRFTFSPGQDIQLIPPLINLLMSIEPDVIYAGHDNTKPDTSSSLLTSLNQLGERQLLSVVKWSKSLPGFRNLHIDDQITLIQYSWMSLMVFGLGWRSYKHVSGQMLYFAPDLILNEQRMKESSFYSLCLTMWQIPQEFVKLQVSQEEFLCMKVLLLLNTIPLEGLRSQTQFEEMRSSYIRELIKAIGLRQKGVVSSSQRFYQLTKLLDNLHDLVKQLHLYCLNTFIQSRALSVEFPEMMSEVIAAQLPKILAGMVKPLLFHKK
How it was run: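 Agonist qHTS: compounds pinned onto 3,000 PR-UAS-bla HEK 293T cells per well in charcoal-stripped serum medium, 16hr at 37C, then beta-lactamase activity measured by LiveBLAzer FRET fluorescence after 2 hours at room temperature.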

[10] = biological target: Progesterone receptor (Homo sapiens) (UniProt P06401); test: qHTS assay to identify small molecule antagonists of the progesterone receptor (PR) signaling pathway (AID 1346795; active = well fitted inhibition curve with a large enough effect in the signal ratio in the repeat runs, not every such curve was filed as active; the % refers to the signal ratio)
How it was run: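 Antagonist mode with agonist R5020 at 1 nM final and 16 hr incubation at 37C. Reporter was beta-lactamase driven by UAS in HEK293T (PR-UAS-bla), 2% charcoal-stripped serum; signal from LiveBLAzer FRET substrate, 2 hr at room temperature.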

Measured: Potency

N#Cc1nc(Cl)c(Cl)c(Cl)c1Cl
active: [1] 24.3 µM | [2] 15.4 µM | [4] 30.6 µM
inactive: [3] | [5] | [6]

Cc1ccc(C2OC[C@@H]3OC(c4ccc(C)cc4)O[C@H]([C@H](O)CO)[C@@H]3O2)cc1 (stereo partly specified)
inactive: all assays above

CCn1c2ccccc2c2ccccc21
not listed: [6] | [8]
inactive: all other assays above

O=C1OCc2ccccc21
not listed: [5]
inactive: all other assays above

Brc1cc(Br)cc(Br)c1
not listed: [6]
inactive: all other assays above

Cn1c(=O)[nH]c2ncn(C)c2c1=O
not listed: [6]
inactive: all other assays above

Cc1cc(F)ccc1-c1cc(N2CC[C@@H](O)[C@H]2CO)ncc1N(C)C(=O)C(C)(C)c1cc(C(F)(F)F)cc(C(F)(F)F)c1
active: [1] 53.6 µM | [2] 47.8 µM | [4] 53.6 µM
not listed: [9] | [10]
inactive: all other assays above

N#CCCOCCC#N
not listed: [10]
inactive: all other assays above

CCc1cccc(C)c1N(C(=O)CS(=O)(=O)O)C(C)COC (stereo unspecified)
not listed: [5] | [6]
inactive: all other assays above

CN1CCN(C)CC1
not listed: [5] | [8]
inactive: all other assays above

O=C(Cl)c1ccc(Cl)cc1Cl
not listed: [5] | [6]
inactive: all other assays above

CCOc1nc(F)cc2nc(S(=O)(=O)Nc3c(Cl)cccc3C(=O)OC)nn12
not listed: [6]
inactive: all other assays above
